Source: PubChem BioAssay
Where “and” joins values, the source holds several entries; their conditions need not be identical. Equal values may be shown once.

The compounds below were run against Albumin (Bos taurus) (UniProt P02769) (assay: compounds binding labelled BSA control protein – biochemical, small-molecule microarray, Alexa647 label, 635/667 nm fluorescence, artefact control for SMM control protein annotation, profiling panel (AID 1118;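 note: score merges 667 nm emission intensity and signal-to-noise per printed compound spot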)). Settings: BSA-A647 binding, fluorescence 635 nm, higher = more signal.
Chain of Albumin (Bos taurus) (P02769 whole entry, looked up): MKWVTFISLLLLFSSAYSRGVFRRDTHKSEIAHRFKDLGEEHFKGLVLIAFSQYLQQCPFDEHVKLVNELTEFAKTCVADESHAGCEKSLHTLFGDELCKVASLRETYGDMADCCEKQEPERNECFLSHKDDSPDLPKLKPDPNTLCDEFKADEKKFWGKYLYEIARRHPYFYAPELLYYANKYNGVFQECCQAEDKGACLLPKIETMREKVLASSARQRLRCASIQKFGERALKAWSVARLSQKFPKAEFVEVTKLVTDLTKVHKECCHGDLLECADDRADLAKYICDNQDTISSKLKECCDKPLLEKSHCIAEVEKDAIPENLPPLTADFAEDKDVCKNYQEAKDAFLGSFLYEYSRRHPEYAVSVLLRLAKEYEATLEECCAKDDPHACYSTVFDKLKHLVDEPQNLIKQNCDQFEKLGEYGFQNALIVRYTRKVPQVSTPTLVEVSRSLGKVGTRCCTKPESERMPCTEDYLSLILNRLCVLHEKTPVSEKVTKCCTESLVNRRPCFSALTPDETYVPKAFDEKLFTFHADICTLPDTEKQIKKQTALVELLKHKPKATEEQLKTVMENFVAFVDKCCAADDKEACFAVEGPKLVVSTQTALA

Structure (SMILES)	composite z-score
C=C[C@@H](C)[C@H](O)c1ccc(O)c2ccccc12	-0.0066 and 0.457
CCOC(=O)C[C@H]1[C@H](OC(=O)c2ccccc2-c2ccccc2)[C@@H](NC(=O)Cc2ccc(OC)cc2)c2cc(OCCCO)ccc2N1C(=O)c1ccc2ccccc2n1	0.0759 and 0.46
COCn1c2ccccc2c2nnc(C(C)=O)nc21	-0.565 and -0.0926
C[C@@H](ON=C1[C@H]2CCn3c(=O)n(-c4ccccc4)c(=O)n3[C@H]2[C@H](O)[C@@H]2O[C@H]12)c1cn([C@H](CO)Cc2ccccc2)nn1	0.0073
COC(=O)C1=C(C)N(Cc2ccccc2)[C@]23O[C@](C(=O)OC)(C(=O)N2[C@@H]1c1ccccc1)[C@H]1C(=O)N(C)C(=O)[C@H]13	0.899 and 0.489
C[C@@H]1CC[C@H]2C(=O)N3[C@@H](CC[C@@H](C)[C@@H]3c3ccc(-c4ccco4)cc3)C(=O)N2[C@H]1c1ccc(-c2ccco2)cc1	0.346 and -0.391
CCOC(=O)NN=C1C[C@@H](O)[C@@H](O)[C@@H]2[C@@H]3C(=O)N(Cc4ccc5c(c4)OCO5)C(=O)[C@@H]3CC[C@@H]12	0.397
C=CCN(C(=O)C(c1cccs1)N(C(=O)/C=C\C(=O)O)c1ccc(CCO)cc1)c1ccc(OC)cc1 (configuration not stated)	0.254 and -1.1
CC(CO)N1C(=O)[C@@H]2C3C(=O)OCCC=C[C@H]3OC23C=CCN(c2ccc(Cl)cc2)C(=O)[C@@H]13 (some centres not stated)	-0.999 and 0.734
C#CCN1C(/C=C/c2ccccc2)C(=O)OC[C@H]1c1ccccc1 (some centres not stated)	-0.147 and 0.723
C[C@@H]1CN2[C@@H](CC[C@@H](C)[C@@H]2c2ccc(Br)cc2)C(=O)O1	-0.66 and 0.877
C=CCN(C(=O)C(c1cccs1)N(CCOCCO)C(=O)/C=C\C(=O)O)c1ccc(OC)cc1 (configuration not stated)	-0.625 and -1.25
